Screening results from PubChem.
Hits are enriched below; roughly 19% of the tested compounds scored in any of these assays.
HT1080NT lethal = kills 2HG-producing HT-1080-NT fibrosarcoma cells; HT-1080-NT fibrosarcoma viability, CellTiter-Glo ATP luminescence, 48 h; Potency, µM (top dose mostly 46.1 µM), without a hit: at the top dose activity, negative = less viability, actives largely listed as cytotoxic; 360,000 compounds, 1.6% hits; AID 686970;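 note: NT is the 2HG producing partner of a matched IDH1 knockdown line; potency is the fitted concentration of half-maximal effect; 0% = DMSO-treated cells and -100% = media-only wells without cells; nearly all actives have a fitted effect of over 55% in size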
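HT-1080-NT fibrosarcoma cells (2HG-overproducing), 750 cells/well in RPMI with 5% FBS, dosed after 2 h and incubated 48 h at 37C. CellTiter-Glo luminescence normalized to DMSO and no-cell wells; concentration-response curves fitted and classed.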
IL-1B inflam inh = inhibitors of inflammasome signaling (IL-1 beta secretion) | THP-1 LPS/ATP IL-1B secretion, AlphaLISA, 16 h; hits give low values | activity change, % at 57.5 µM | 360,000 compounds, 4.7% hits; in the data active = activity change below about -50%; inconclusive = mostly about -30% to -49%
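THP-1 cells pretreated 1 hr with compounds (up to 57.5 uM final), then stimulated with LPS (250 ng/mL final) plus ATP (1.25 mM final); secreted IL-1B measured by AlphaLISA after 16 hr, decreased signal indicating inhibition.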
HT1080 IDH1KD tx = kills HT-1080 cells with IDH1 knockdown; AID 686971; HT-1080 IDH1 knockdown viability, ATP luminescence, 48 h; 360,000 compounds, 2% hits; Potency, µM (top dose mostly 46.1 µM), inactives show at the top dose activity, negative = toxicity, usual class: cytotoxic;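 note: potency is the fitted concentration of half-maximal effect; 0% = DMSO wells and -100% = cell-free medium wells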
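Luminescent ATP read-out (CellTiter-Glo, 10 min at room temperature) after 48 h compound exposure at 37 °C gave viability of IDH1-knockdown HT-1080 cells. Activity was normalised to DMSO and cell-free wells, then fitted as concentration-response curves.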
TDP1 cell noCPT = qHTS for Inhibitors of human tyrosyl-DNA phosphodiesterase 1 (TDP1): qHTS in cells in absence of CPT | DT40 Tdp1-/- hTDP1 cells, no CPT, ATP luminescence, 48 h | Potency, µM (highest dose often 46.2 µM), for inactives: top-dose activity change, negative = growth inhibition, usual class: inhibitors | 420,000 compounds, 15% hits | AID 686978, 2013; note: potency is the fitted concentration of half-maximal effect; nearly all actives have a fitted effect of over 55% in size
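Chicken DT40 Tdp1-/- cells complemented with human TDP1, screened without camptothecin (DMSO vehicle only), 400 cells/well. Compounds pin-transferred, cells incubated at 37 °C for at least 48 hr. Growth read as ATP-dependent luminescence (CellTiter-Glo, 30 min at RT).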
DT40 TDP1 CPT = growth inhibition of DT40 Tdp1-/-;hTDP1 cells with camptothecin (screen for TDP1 inhibitors) | chicken DT40 Tdp1-/-;hTDP1 cells + 20 nM CPT, ATP luminescence, 48 h | Potency, µM (series often up to 46.2 µM), inactives show at the top dose activity change, negative = growth inhibition, actives largely listed as inhibitors | 420,000 compounds, 12% hits; note: potency is the fitted concentration of half-maximal effect; nearly all actives have a fitted effect of over 55% in size
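Chicken DT40 Tdp1-/- cells stably complemented with human TDP1 were seeded at 400 cells/well in medium containing 20 nM camptothecin, exposed to pin-transferred compounds, and grown at 37 °C for at least 48 hr. Viability was read as ATP luminescence.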
An asterisk follows results filed as active; i = inactive; u = inconclusive; x = no result shown; [ ] = dose if it differs, or a comment. Unless noted, calls come from the whole dose curve; as a rule, active = well fitted curve in the direction sought with a large enough effect; inconclusive = small, poorly fitted or top-dose-only effect, or another doubt; inactive = no such curve, though single readings can be large; an effect the other way counts as inactive or inconclusive. Unless noted, % is set by controls: 0 for no effect and ±100 for the full control effect.

SMILES	HT1080NT lethal	IL-1B inflam inh	HT1080 IDH1KD tx	TDP1 cell noCPT	DT40 TDP1 CPT
Cc1ccccc1C(=O)NCC(=O)NCC1(N2CCOCC2)CCCCC1	4.4%	-11.2	2.0%	-16.4%	-3.9%
COc1ccc(CCNC(=O)CCOc2cc(C)ccc2C)cc1OC	-1.4%	6.9	-5.5%	-18.3%	-17.9%
COc1ccccc1N1CCN(c2ncnc3nc[nH]c23)CC1	4.4%	-3.0	2.7%	u	u
COCOc1cccc(CN2CCC2(C)C(=O)Nc2ccc(C)c(O)c2)c1 (stereo unspecified)	-20.4%	-15.4	u	18.4µM*	25.9µM*
COC(=O)C1=C(C)N=c2s/c(=C/c3ccoc3)c(=O)n2C1c1ccccc1 (stereo unspecified)	-1.3%	-1.3	-1.9%	u	23.1µM*
CC(C)C1C(=O)N(Cc2cn(CCC3OCCCO3)nn2)CCS(=O)(=O)N1Cc1ccc(-c2ccc(F)nc2)cc1 (stereo unspecified)	-6.9%	2.4	-0.5%	16.4µM*	u
Nc1nc(CCOc2ccc(F)cc2)cs1	15.5%	-4.7	-1.3%	-5.8%	3.0%
COc1ccc2occ(C(=O)c3ccccc3)c2c1	-1.2%	-8.7	0.0%	-12.4%	-11.7%
c1ccc2[nH]c(NCc3ccc4c(c3)OCO4)nc2c1	-0.9%	-28.8	-9.4%	0.3%	-1.2%
O=C(CN1CCCC1)Nc1ccc(NC(=O)Nc2ccccc2Cl)cc1	-25.0%	u	-18.9%	1.0%	-17.0%
CC(=O)c1ccc(OCc2ccc(C(=O)c3ccccc3)cc2)cc1	-29.8%	-60.5*	-24.1%	8.2µM*	10.3µM*
C=CCc1ccccc1OCC(O)CNC(=O)c1ccccc1C(=O)O (stereo unspecified)	8.9%	7.3	9.6%	1.1%	-4.0%
COc1ccc(Nc2nc(N)nc(CSc3nnc(C)s3)n2)cc1	-2.6%	-12.1	-9.5%	-22.9%	-17.9%
CCOC(=O)[C@]12CCCC=C1N(CCC1=CCCCC1)C(=O)[C@H](CC(=O)NCc1cccc(C(F)(F)F)c1)C2	u	-14.6	u	u	18.4µM*
CC(Oc1ccccc1)C(=O)Nc1ccc(NC(=O)c2ccccc2)cc1 (stereo unspecified)	0.2%	0.0	7.1%	15.2%	3.8%
Cc1cccc(C)c1-n1nnnc1C(c1cccs1)N1CCN(C/C=C/c2ccccc2)CC1 (stereo unspecified)	u	-15.2	u	u	u
CCOc1cc(/C=C\c2[nH]c(=O)[nH]c(=O)c2[N+](=O)[O-])ccc1OC(C)CC (stereo unspecified)	10µM*	-92.4*	u	-5.6%	-19.1%
CO/N=C(\C(=O)N[C@@H]1C(=O)N2C(C(=O)O)=C(CSc3nc(C)c(CC(=O)O)s3)CS[C@H]12)c1csc(N)n1	x	x	x	-14.4%	4.8%
NC(CSC(c1ccccc1)(c1ccccc1)c1ccc2c(c1)OCO2)C(=O)O (stereo unspecified)	11.6µM*	17.8	18.4µM*	7.31µM*	u
CCOC(=O)c1cnc2c(C)c(Cl)ccc2c1NCCc1ccc(OC)c(OC)c1	x	x	x	16.4µM*	u
Cc1cc(C(=O)OCC(=O)N(C)c2c(N)n(Cc3ccccc3)c(=O)[nH]c2=O)c(C)n1-c1ccccc1	-7.1%	-54.9*	-5.1%	-26.3%	u
Cc1nc(-n2nc(C)c(CCC(C)C)c2C)sc1C(=O)Nc1cccc(Cl)c1C	x	x	x	-12.9%	-0.3%
O=C(COc1cccnc1[N+](=O)[O-])c1ccc(Cl)s1	12.5%	-10.9	2.4%	16.4µM*	16.4µM*
O=C(Cn1ncc2ccccc21)N1CCN(c2cccc(C(F)(F)F)c2)CC1	-25.6%	-5.9	-6.3%[9.24 µM]	u	u
COc1cc(-c2cc(-c3nnco3)c3ccccc3n2)cc(OC)c1OC	-15.9%	u	-16.6%	7.31µM*	u
SMILES	HT1080NT lethal	IL-1B inflam inh	HT1080 IDH1KD tx	TDP1 cell noCPT	DT40 TDP1 CPT
CSc1nc2nc3c(c(=O)n2[nH]1)CN(Cc1ccccc1)CC3	-5.0%	-0.2	-11.8%	u	25.9µM*
S=C(NCCc1ccccc1)N/N=C/c1cccc(Cl)c1Cl	8.5%	0.0	24.1%	6.0%	-3.9%
Cc1cccc(N2CCN(C(=O)C3CCN(C(=O)c4cc5sccc5n4C)CC3)CC2C)c1 (stereo unspecified)	x	x	x	5.17µM*	13µM*
COc1ccc(C(CCN2CCCC(C)C2)c2c(OC)cc(OC)c3c(-c4ccccc4)cc(=O)oc23)cc1 (stereo unspecified)	u	-26.2	u	2.91µM*	3.26µM*
CCCCCN(C(=O)CCC(=O)OC(C)C(=O)NCc1ccccc1)c1c(N)n(CCCC)c(=O)[nH]c1=O (stereo unspecified)	-0.7%	-13.1	-1.4%	-2.2%	3.3%
COCCNC(=S)N1CCc2cc(OC)c(OC)cc2C1COc1cc(C)cc(C)c1 (stereo unspecified)	-16.4%	u	-24.3%	u	25.9µM*
Cc1cc(Br)cn2c(Cc3ccccc3)c(-c3ccc(Cl)cc3)nc12	14.9%	68.8	7.3%	-20.1%	-2.4%
CCCN(CCC)C1=CC(=[N+]2CCCC2)CC(C)(C)C1	2.06µM*	u	2.31µM*	0.13µM*	0.206µM*
CCN(C(=O)COC(=O)c1ccc2[nH]c(C)c(C)c2c1)c1c(N)n(Cc2ccccc2)c(=O)[nH]c1=O	4.7%	0.0	2.3%	-29.6%	18.4µM*
CC1(C)Oc2ccc3ccc(=O)oc3c2CC1=O	x	x	x	-25.0%[9.04 µM]	-20.1%[9.04 µM]
Cc1cccc(N2CCN(c3ncnc4c3nc3n4CCCCC3)CC2C)c1 (stereo unspecified)	x	x	x	9.2µM*	7.31µM*
CNc1ncnc2c1cnn2C1CCCCO1 (stereo unspecified)	2.9%	3.9	-0.4%	-9.1%	-1.2%
Cc1c(C(=O)O)sc2nc(CSc3ncc(C(F)(F)F)cc3Cl)[nH]c(=O)c12	14.6%	10.7	10.2%	6.3%	9.6%
C/C(=N\NS(=O)(=O)c1ccc(C)cc1)c1cccs1	1.0%	-15.8	-1.5%	-29.6%	-1.7%
CC(=O)O[C@@H]1C[C@H]2C(C)=C[C@H]3OC(=O)[C@@H](C)[C@H]3C[C@H]2[C@]1(C)O	11.1%	17.2	11.1%	2.5%	20.0%
